Assay [1] deals with Neuro-2a. As to the kind of experiment: neurite formation score, plate-normalized to DMSO control mean 5.04 (score (0-8 scale)); higher = more or longer neurites. The settings on record: 1 µM. The method, then: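 Neuro-2a mouse neuroblastoma cells in PLL-coated 96-well plates were pre-treated for 1 h in DMEM(+) with each kinase inhibitor at 1 µM, then switched to serum-free DMEM(-) with inhibitor to induce neurite outgrowth and fixed about 2-3 h later. Three blinded observers scored neurite formation from 0 (no neurites) to 8 (long neurites on almost all cells).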

Assay [2] concerns Neuro-2a. The description is as above. The settings on record: 0.1 µM. On the procedure:
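Neuro-2a mouse neuroblastoma cells in PLL-coated 96-well plates were pre-treated for 1 h in DMEM(+) with each kinase inhibitor at 0.1 µM, then switched to serum-free DMEM(-) with inhibitor to induce neurite outgrowth and fixed about 2-3 h later. Three blinded observers scored neurite formation from 0 (no neurites) to 8 (long neurites on almost all cells).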

Where a name gives a salt, the structure may show the parent alone.

For `c1cn2cc(-c3ccc4cn[nH]c4c3)nc(Nc3ccc(N4CCOCC4)cc3)c2n1`, the neurite formation score with Neuro-2a [1] was determined as 4.54; in the assay on Neuro-2a [2] it was 5.08.
Taken in the same sequence, the figures for `COc1ccc(-c2ccc3ncc4c(c3c2)n(-c2ccc(N3CCNCC3)c(C(F)(F)F)c2)c(=O)n4C)cn1` were 4.29 and 4.92.
In the case of `N#CC[C@H](C1CCCC1)n1cc(-c2ncnc3[nH]ccc23)cn1`, the neurite formation score in the assay with Neuro-2a [1] came to 4.91; in the assay on Neuro-2a [2] it was 5.04.
For `CN1CCN(CCOc2cc(OC3CCOCC3)c3c(Nc4c(Cl)ccc5c4OCO5)ncnc3c2)CC1` [Saracatinib (AZD0530)] the same measures were 4.91 and 3.38.
On to `CC[C@@H]1C(=O)N(C)c2cnc(Nc3ccc(C(=O)NC4CCN(C)CC4)cc3OC)nc2N1C1CCCC1`, for which the neurite formation score worked out at 5.02 with Neuro-2a [1] and 4.58 in the assay with Neuro-2a [2].
For `COc1cc(N2CCC(N3CCN(C)CC3)CC2)ccc1Nc1ncc(Cl)c(Nc2ccccc2S(=O)(=O)C(C)C)n1` the same measures were 2.24 and 5.54.
For `Cn1cnc2c(F)c(Nc3ccc(Br)cc3F)c(C(=O)NOCCO)cc21` the same measures were 3.24 and 5.38.
For `Nc1ccc(-c2ccc3ncc4ccc(=O)n(-c5cccc(C(F)(F)F)c5)c4c3c2)cn1` [Torin 2] the same measures were 3.21 and 3.42.
Consider `Cc1c(F)cc(C(=O)NC2CC2)cc1-c1ccc(C(=O)NCC(C)(C)C)cn1` [Losmapimod], for which the values for the neurite formation score in the assay on Neuro-2a [1] and with Neuro-2a [2] were 5.21 and 4.75, respectively.
Taken in the same sequence, the figures for `OCCn1cc(-c2ccc3c(c2)CC/C3=N\O)c(-c2ccncc2)n1` were 3.69 and 4.58.
For `CNCc1ccc(-c2cc(-c3nc(-c4ccc(S(=O)(=O)C(C)C)cc4)cnc3N)on2)cc1` the same measures were 1.29 and 3.25.
In the case of `CN(C)Cc1cccc(N=C(c2ccccc2)c2c(O)[nH]c3cc(C(N)=O)ccc23)c1`, the neurite formation score in the assay on Neuro-2a [1] stood at 4.24; with Neuro-2a [2], 4.54.
For `CC[C@@H]1C(=O)N(C)c2cnc(Nc3ccc(C(=O)N[C@H]4CC[C@H](N5CCN(CC6CC6)CC5)CC4)cc3OC)nc2N1C(C)C` [BI6727 (Volasertib)] the same measures were 5.29 and 4.25.
For `COc1cc2nccc(Oc3ccc(NC(=O)NC4CC4)c(Cl)c3)c2cc1C(N)=O` [Lenvatinib (E7080)] the same measures were 4.57 and 4.38.
As for `Cc1ccc(Nc2nccc(N(C)c3ccc4c(C)n(C)nc4c3)n2)cc1S(N)(=O)=O`, the neurite formation score stood at 3.91 in the assay with Neuro-2a [1] and 3.71 with Neuro-2a [2].
For `O=C(Nc1cccc(Cl)c1)Nc1ncc(CCNc2ncnc3ccsc23)s1` [SNS-314 Mesylate] the same measures were 4.69 and 4.58.
For `Cc1ccc(S(=O)(=O)/C=C/C#N)cc1` the same measures were 5.14 and 2.42.
For `S=C(NCc1ccc2c(c1)OCO2)N1CCN(c2ncnc3c2oc2ccccc23)CC1` [Amuvatinib (MP-470, HPK 56)] the same measures were 4.69 and 4.92.
Take `C#Cc1cccc(Nc2ncnc3cc(OC)c(OCCCCCCC(=O)NO)cc23)c1`: the neurite formation score in the assay on Neuro-2a [1] stood at 4.36; in the assay with Neuro-2a [2], 4.25.
For `CN1CCN(c2cccc(Nc3nc4c(-c5ccc(S(C)(=O)=O)cc5)cccn4n3)c2)CC1` the same measures were 4.69 and 4.25.
Taken in the same sequence, the figures for `O=C(NCCCNc1nc(Nc2cccc(NC(=O)N3CCCC3)c2)ncc1I)c1cccs1` were 5.24 and 4.54.
Taken in the same sequence, the figures for `Cc1nc(Nc2cnn(C3CCNCC3)c2)nc2c1N(C)C(=O)c1cc3ccccc3cc1N2C` were 3.96 and 4.25.
Take `CN(C)CCCn1cc(C2=C(c3c[nH]c4ccccc34)C(=O)NC2=O)c2ccccc21`: the neurite formation score in the assay on Neuro-2a [1] turned out to be 5.24; with Neuro-2a [2], 5.54.
Taken in the same sequence, the figures for `CO[C@H]1C[C@@H]2CC[C@@H](C)[C@@](O)(O2)C(=O)C(=O)N2CCCC[C@H]2C(=O)O[C@H]([C@H](C)C[C@@H]2CC[C@@H](O)[C@H](OC)C2)CC(=O)[C@H](C)/C=C(\C)[C@@H](O)[C@@H](OC)C(=O)[C@H](C)C[C@H](C)/C=C/C=C/C=C/1C` [Rapamycin (Sirolimus)] were 4.57 and 5.54.
For the compound `CC1(COc2ccc3c(c2)ncn3-c2ccc3cccc(N4CCC(N)CC4)c3n2)COC1`, the neurite formation score came to 3.57 with Neuro-2a [1] and 4.21 with Neuro-2a [2].
For `O=C(Nc1cc(C(F)(F)F)cc(C(F)(F)F)c1)c1cc(Cl)ccc1O` the same measures were 2.8 and 4.76.
Taken in the same sequence, the figures for `N#CCNC(=O)c1ccc(-c2ccnc(Nc3ccc(N4CCOCC4)cc3)n2)cc1` were 4.69 and 4.92.
Consider `COc1cc2c(N3CCN(C(=O)Nc4ccc(OC(C)C)cc4)CC3)ncnc2cc1OCCCN1CCCCC1` [Tandutinib (MLN518)], for which the values for the neurite formation score in the assay on Neuro-2a [1] and in the assay with Neuro-2a [2] were 5.29 and 4.58, respectively.
For `Cc1ccc(-c2nn(C(C)(C)C)c3ncnc(N)c23)cc1`, the figures for the neurite formation score in the assay on Neuro-2a [1] and in the assay with Neuro-2a [2] were 2.9 and 3.54, respectively.
Taken in the same sequence, the figures for `CCc1cccc(CC)c1NC(=O)N1Cc2[nH]nc(NC(=O)c3ccc(N4CCN(C)CC4)cc3)c2C1` were 4.8 and 5.09.
For `CC(C)c1cnn2c(NCc3ccccc3)cc(NCCCCCCN)nc12` the same measures were 4.57 and 4.88.
With `CC(C)(C)n1nc(Cc2cccc3ccccc23)c2c(N)ncnc21`, the neurite formation score was 4.63 in the assay with Neuro-2a [1] and 4.58 with Neuro-2a [2].
Taken in the same sequence, the figures for `CC(C)[C@H](CO)Nc1nc(Nc2ccc(C(=O)O)c(Cl)c2)c2ncn(C(C)C)c2n1` [Purvalanol B] were 4.63 and 4.92.
Taken in the same sequence, the figures for `Cc1nc(Nc2ncc(C(=O)Nc3c(C)cccc3Cl)s2)cc(N2CCN(CCO)CC2)n1` were 1.57 and 2.38.
Turning to `O=[N+]([O-])c1ccc(Nc2nc(N3CCOCC3)nc(N3CCOCC3)n2)cc1`, the neurite formation score in the assay with Neuro-2a [1] came to 4.21; in the assay with Neuro-2a [2], 5.08.
Taken in the same sequence, the figures for `Oc1cccc(-c2nc(N3CCOCC3)c3oc4ncccc4c3n2)c1` [PI-103 Hydrochloride] were 4.69 and 5.25.
For `CC(C)(C)n1nc(-c2ccc(Cl)cc2)c2c(N)ncnc21` the same measures were 4.24 and 3.88.
For `COc1ccc2c(OCc3nnc4ccc(-c5ccccc5)nn34)ccnc2c1` the same measures were 4.54 and 5.75.
In the case of `CCn1c(N)c(C(=O)NC)c(=O)c2ccc(C#CC(C)(O)COC)nc21` (stereo not drawn), the neurite formation score stood at 4.54 in the assay with Neuro-2a [1] and 4.42 in the assay on Neuro-2a [2].
For `N#C/C(=C(/N)Sc1ccc(N)cc1)c1ccccc1C(F)(F)F` the same measures were 3.91 and 4.71.
For `Cc1nc(-c2cn3c(n2)-c2ccc(-c4cnn(C(C)(C)C(N)=O)c4)cc2OCC3)n(C(C)C)n1` the same measures were 5.29 and 4.92.
With `CS(=O)(=O)N1CCC(NC(=O)c2[nH]ncc2NC(=O)c2c(Cl)cccc2Cl)CC1`, the neurite formation score in the assay with Neuro-2a [1] worked out at 4.47; in the assay on Neuro-2a [2] it was 5.09.
For `CCn1c(=O)c(-c2ccc(-c3cncs3)cc2Cl)cc2cnc(Nc3ccc(N4CCN(C)CC4)cc3)nc21` the same measures were 4.96 and 4.25.
As for `CC(C)(C#N)c1ccc(N2C(=O)OCc3cnc4ccc(-c5cnc6ccccc6c5)cc4c32)cc1`, the neurite formation score is 3.63 in the assay on Neuro-2a [1] and 4.25 in the assay with Neuro-2a [2].
For `C#Cc1cccc(Nc2ncnc3cc4c(cc23)OCCOCCOCCO4)c1` [Icotinib] the same measures were 4.8 and 5.09.
For `COc1cc2ncnc(Nc3ccc(F)c(Cl)c3)c2cc1OCCCN1CCOCC1` [Gefitinib (ZD1839)] the same measures were 4.24 and 4.88.
Taken in the same sequence, the figures for `CNC(=O)c1ccc(C)c(-n2c(C)cc(OCc3ccc(F)cc3F)c(Br)c2=O)c1` were 3.57 and 2.21.
Turning to `O=C1NCCSc2c1sc1ccc(O)cc21`, the neurite formation score with Neuro-2a [1] is 3.69; in the assay on Neuro-2a [2], 4.58.
For `CC(C)CCN1c2nc(Nc3cc(F)c(O)c(F)c3)ncc2N(C)C(=O)C1C` (stereo not drawn) the same measures were 4.21 and 3.42.

Source of the values: the supplement of paper PMC8047044.
